Calls of active or inactive are those of the source.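 How the source made its calls: active means visually confirmed hit in the image check and inhibition above 20%; inconclusive means visually confirmed hit but inhibition not above 20%; inactive means no visual hit in the image check.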
Experiment: endothelial E-selectin expression blockers – imaging, HUVEC, immunofluorescence, MLSMR starter and 10KST1 sets, primary screen (AID 487);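 on inhibition: signal is fraction of cell area covered by stained E-selectin grains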;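 on nuclei count: 100% = median nuclei count of all wells on the same plate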
Conditions: HUVEC TNFalpha-induced E-selectin immunofluorescence imaging, at 2 µM; inhibition: stronger effect = higher value; nuclei count: measured here: cell number, toxicity

| SMILES | inhibition | nuclei count [%] |
| --- | --- | --- |
| CS(=O)(=O)Nc1ccc(C(=O)NCCc2ccccc2)cc1 | -69% (inactive) | 125 |
| Cc1ccc(S(=O)(=O)NCCC(=O)OCn2nnc3ccccc3c2=O)cc1 | -272% (inactive) | 119 |
| O=C(N1CCOCC1)N1CCC(NC(=O)C23CC4CC(CC(C4)C2)C3)CC1 | -15.5% (inactive) | 81.8 |
| COc1ccc(C(=O)N2CCOCC2)cc1Br | -24.6% (inactive) | 108 |
| Cc1ccc(S(=O)(=O)CCc2nnc(NC(=O)c3cnccn3)s2)cc1 | -82.9% (inactive) | 117 |
| O=C(C1CCN(S(=O)(=O)Cc2ccccc2)CC1)N1CCN(c2ncccn2)CC1 | 34.3% (inactive) | 96.8 |
| COc1ccc(C2CC(=O)c3c(C)nc(N4CCN(c5ccccc5)CC4)nc3C2)cc1 (stereo not drawn) | 29.4% (inactive) | 108 |
| Nc1nonc1C(=O)NCCNCc1cc(Br)ccc1OCc1ccccc1F | -4.2% (inactive) | 123 |
| CCCCN(CC)S(=O)(=O)c1ccc2c(c1)CCCN2C(C)=O | -88.5% (inactive) | 103 |
| Cc1c(Cc2ccccc2)sc(N)c1C(N)=O | -32.2% (inactive) | 113 |
| CCOC(=O)N1CCN(c2cc3nccnc3cc2F)CC1 | -54.5% (inactive) | 111 |
| N#Cc1nc(COc2ccccc2)oc1NCCN1CCOCC1 | -14.1% (inactive) | 102 |
| O=C(Nc1ccccc1)N1C(=O)C2(OCCO2)c2ccccc21 | -75.2% (inactive) | 105 |
| CCOC(=O)C1CCCN(C(=O)c2cc3c(C)nc4ccccc4c3o2)C1 (stereo not drawn) | -91.4% (inactive) | 119 |
